What all share (conditions): mRNA level, 48 h; actives raise or lower the signal
Read-out in experiment [1]: Interleukin 6 (IL6), IL6 (gene 3569)
Kind of experiment: LTEA_HepaRG_IL6: Life Technologies and Expression Analysis (LTEA) Assay for Interleukin 6 (IL6) using HepaRG (AID 2283509). The procedure, abridged:
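Differentiated human HepaRG cells, plated 48 h then switched to serum-free induction medium, were exposed in duplicate for 48 h to eight half-log concentrations up to 100 uM in 0.5% DMSO. IL6 mRNA measured by qRT-PCR, normalized to ACTB/GAPDH/POLR2A.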

Read-out in experiment [2]: Interleukin 6 Receptor (IL6R), IL6R (gene 3570)
Kind of experiment: LTEA_HepaRG_IL6R: Life Technologies and Expression Analysis (LTEA) Assay for Interleukin 6 Receptor (IL6R) using HepaRG (AID 2283510).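 As to AC50: TaqMan qRT-PCR signal normalized to ACTB GAPDH and POLR2A housekeeping genes.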 The procedure, abridged: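 Readout is IL6R transcript level by TaqMan qRT-PCR, normalized to three housekeeping genes and fitted bidirectionally against 0.5% DMSO controls. Human HepaRG cells received chemicals for 48 h in serum-free induction medium, highest concentration 100 uM.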

Read-out in experiment [3]: Potassium channel subfamily K member 1 (KCNK1), KCNK1 (gene 3775)
Kind of experiment: LTEA_HepaRG_KCNK1: Life Technologies and Expression Analysis (LTEA) Assay for Potassium channel subfamily K member 1 (KCNK1) using HepaRG (AID 2283511). An outline of the steps:
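Differentiated human HepaRG cells in serum-free induction medium were exposed in duplicate for 48 h to 8 half-log concentrations up to 100 uM in 0.5% DMSO. KCNK1 mRNA was measured by TaqMan qRT-PCR, normalized to ACTB, GAPDH and POLR2A, and fitted bidirectionally versus DMSO.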

Read-out in experiment [4]: Keratin 19 (KRT19), KRT19 (gene 3880)
Kind of experiment: LTEA_HepaRG_KRT19: Life Technologies and Expression Analysis (LTEA) Assay for Keratin 19 (KRT19) using HepaRG (AID 2283512). The procedure, abridged:
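Gene-expression endpoint in the human liver line HepaRG after 48 h exposure to up to 100 uM test chemical with 0.5% DMSO vehicle; KRT19 mRNA by qRT-PCR, analyzed bidirectionally versus DMSO.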

Read-out in experiment [5]: JUN Transcription Factor, JUN (gene 3725)
Kind of experiment: LTEA_HepaRG_JUN: Life Technologies and Expression Analysis (LTEA) Assay for JUN Transcription Factor using HepaRG (AID 2283513). The procedure, abridged: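 Cells plated 48 h, medium switched to serum-free induction medium, then dosed 48 h (100 uM top, half-log dilutions, 0.5% DMSO). RNA isolated; JUN measured by qRT-PCR against three housekeeping genes; gain or loss fitted relative to DMSO.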

Read-out in experiment [6]: Lipase C (LIPC), LIPC (gene 3990)
The experiment is described as follows: LTEA_HepaRG_LIPC: Life Technologies and Expression Analysis (LTEA) Assay for Lipase C (LIPC) using HepaRG (AID 2283514). The procedure, abridged: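 Differentiated human HepaRG cells in serum-free induction medium were exposed in duplicate for 48 h to eight concentrations (top 100 uM, half-log steps, 0.5% DMSO). LIPC mRNA was quantified by TaqMan qRT-PCR, normalized to ACTB, GAPDH and POLR2A, with bidirectional fitting versus DMSO.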

Read-out in experiment [7]: Lipoprotein lipase (LPL), LPL (gene 4023)
The experiment is described as follows: LTEA_HepaRG_LPL: Life Technologies and Expression Analysis (LTEA) Assay for Lipoprotein lipase (LPL) using HepaRG (AID 2283515). An outline of the steps:
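Differentiated human HepaRG cells in serum-free induction medium were exposed in duplicate for 48 h to eight half-log concentrations (top 100 uM) in 0.5% DMSO. LPL mRNA was quantified by TaqMan qRT-PCR, normalized to ACTB, GAPDH and POLR2A.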

Read-out in experiment [8]: MicroRNA 122 (MIR122), gene 406906
Kind of experiment: LTEA_HepaRG_MIR122: Life Technologies and Expression Analysis (LTEA) Assay for MicroRNA 122 (MIR122) using HepaRG (AID 2283516). Also: the transcript read is the microRNA miR-122. An outline of the steps: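 HepaRG plated 48 h, switched to serum-free induction medium, then treated in duplicate for 48 h (100 uM top, half-log steps, 0.5% DMSO vehicle). RNA isolated, qRT-PCR performed, concentration-response fitted both directions relative to DMSO.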

Read-out in experiment [9]: matrix metalloproteinase-10 (MMP10), MMP10 (gene 4319)
The experiment is described as follows: LTEA_HepaRG_MMP10: Life Technologies and Expression Analysis (LTEA) Assay for matrix metalloproteinase-10 (MMP10) using HepaRG (AID 2283517). An outline of the steps: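 HepaRG, collagen I, ~100,000 cells/well; serum-free induction medium; 48 h exposure, duplicate, 8-pt half-log to 100 uM, 0.5% DMSO. Readout: TaqMan qRT-PCR, normalized to ACTB/GAPDH/POLR2A; bidirectional fit vs DMSO.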

Read-out in a further experiment: MYC, MYC (gene 4609)
The experiment is described as follows: LTEA_HepaRG_MYC: Life Technologies and Expression Analysis (LTEA) Assay for MYC using HepaRG (AID 2283518). The procedure, abridged: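 Cells are thawed, plated and cultured 48 h, then treated for 48 h with test chemicals (eight half-log concentrations from 100 uM, 0.5% DMSO vehicle). RNA is isolated and MYC expression quantified by qRT-PCR against three housekeeping genes.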

Read-out in experiment [10]: matrix metalloproteinase-3 (MMP3), MMP3 (gene 4314)
Kind of experiment: LTEA_HepaRG_MMP3: Life Technologies and Expression Analysis (LTEA) Assay for matrix metalloproteinase-3 (MMP3) using HepaRG (AID 2283519). The procedure, abridged: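 Differentiated human HepaRG cells, plated 48 h on collagen I, were exposed in duplicate for 48 h in serum-free induction medium to eight half-log concentrations up to 100 uM in 0.5% DMSO. MMP3 mRNA was quantified by TaqMan qRT-PCR, normalised to ACTB, GAPDH and POLR2A.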

Read-out in experiment [11]: Paternally Expressed 10 (PEG10), PEG10 (gene 23089)
The experiment is described as follows: LTEA_HepaRG_PEG10: Life Technologies and Expression Analysis (LTEA) Assay for Paternally Expressed 10 (PEG10) using HepaRG (AID 2283520). An outline of the steps: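 HepaRG, 48 h post-plating → serum-free induction medium → 48 h chemical exposure (duplicate, 8-pt, max 100 uM, half-log, 0.5% DMSO) → lysis in RLT → TaqMan qRT-PCR for PEG10, ACTB/GAPDH/POLR2A normalisation.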

Read-out in experiment [12]: Nuclear factor NF-kappa-B p105 subunit (Homo sapiens) (UniProt P19838)
The experiment is described as follows: LTEA_HepaRG_NFKB1: Life Technologies and Expression Analysis (LTEA) Assay for Nuclear Factor Kappa B Subunit 1 (NFKB1) using HepaRG (AID 2283521).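 Also: TaqMan qRT-PCR transcript normalised to ACTB GAPDH and POLR2A housekeeping genes.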 The procedure, abridged: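 Human HepaRG cells receive eight half-log concentrations, highest 100 uM, for 48 h. NFKB1 expression is then quantified by qRT-PCR and analysed for up- or down-regulation relative to 0.5% DMSO vehicle.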

Read-out in experiment [13]: Protein phosphatase 2A (PPP2R4), PTPA (gene 5524)
Kind of experiment: LTEA_HepaRG_PPP2R4: Life Technologies and Expression Analysis (LTEA) Assay for Protein phosphatase 2A (PPP2R4) using HepaRG (AID 2283522). The procedure, abridged: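 Readout is PPP2R4 transcript level by microfluidic qRT-PCR after 48 h chemical treatment of human HepaRG liver cells. Concentrations spanned 100 uM downward in half-log steps; gain or loss of signal was fitted relative to DMSO.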

Read-out in experiment [14]: Phosphatase and tensin (PTEN), PTEN (gene 5728)
The experiment is described as follows: LTEA_HepaRG_PTEN: Life Technologies and Expression Analysis (LTEA) Assay for Phosphatase and tensin (PTEN) using HepaRG (AID 2283523). The procedure, abridged:
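Differentiated human HepaRG cells, plated 48 h then switched to serum-free induction medium, were exposed in duplicate for 48 h to eight half-log concentrations up to 100 uM in 0.5% DMSO. PTEN mRNA measured by TaqMan qRT-PCR, normalized to ACTB/GAPDH/POLR2A, bidirectional fit versus DMSO.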

Read-out in experiment [15]: solute carrier (SLC22A1), SLC22A1 (gene 6580)
Kind of experiment: LTEA_HepaRG_SLC22A1: Life Technologies and Expression Analysis (LTEA) Assay for solute carrier (SLC22A1) using HepaRG (AID 2283524). The procedure, abridged: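 Human HepaRG cells were plated 48 h, switched to serum-free induction medium, then exposed in duplicate for 48 h to 8-point half-log series from 100 uM in 0.5% DMSO. SLC22A1 mRNA measured by qRT-PCR, normalized to ACTB/GAPDH/POLR2A, fitted bidirectionally versus DMSO.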

Read-out in experiment [16]: Pyruvate Dehydrogenase Kinase 4 (PDK4), PDK4 (gene 5166)
Kind of experiment: LTEA_HepaRG_PDK4: Life Technologies and Expression Analysis (LTEA) Assay for Pyruvate Dehydrogenase Kinase 4 (PDK4) using HepaRG (AID 2283525). An outline of the steps: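 Differentiated human HepaRG cells, pre-cultured 48 h, were exposed in duplicate for 48 h in serum-free induction medium to eight half-log concentrations up to 100 uM in 0.5% DMSO. PDK4 mRNA was quantified by qRT-PCR, normalized to ACTB, GAPDH and POLR2A, bidirectional fitting versus DMSO.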

Read-out in experiment [17]: NAD(P)H dehydrogenase [quinone] 1 (NQO1), NQO1 (gene 1728)
Kind of experiment: LTEA_HepaRG_NQO1: Life Technologies and Expression Analysis (LTEA) Assay for NAD(P)H dehydrogenase [quinone] 1 (NQO1) using HepaRG (AID 2283526). The procedure, abridged:
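HepaRG, 48 h post-plating → serum-free induction medium → test chemical 48 h (duplicate, 100 uM top, half-log x8, 0.5% DMSO) → RNA isolation → qRT-PCR, ACTB/GAPDH/POLR2A normalization; bidirectional curve fit vs DMSO baseline.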

Read-out in experiment [18]: Nuclear factor erythroid 2-related factor 2 (Homo sapiens) (UniProt Q16236)
Kind of experiment: LTEA_HepaRG_NFE2L2: Life Technologies and Expression Analysis (LTEA) Assay for Nuclear factor erythroid 2-related factor 2 (NFE2L2) Transcription Factor using HepaRG (AID 2283527).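 As to outcome: TaqMan qRT-PCR transcript level normalised to ACTB GAPDH and POLR2A housekeeping genes.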 An outline of the steps:
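Differentiated human HepaRG cells in serum-free induction medium were exposed for 48 h to eight concentrations (top 100 uM, half-log dilutions, 0.5% DMSO), in duplicate. NFE2L2 mRNA was quantified by TaqMan qRT-PCR, normalized to ACTB, GAPDH and POLR2A, with bidirectional fitting versus DMSO.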

Read-out in experiment [19]: succinate dehydrogenase complex iron sulfur subunit B (SDHB), SDHB (gene 6390)
Kind of experiment: LTEA_HepaRG_SDHB: Life Technologies and Expression Analysis (LTEA) Assay for succinate dehydrogenase complex iron sulfur subunit B (SDHB) using HepaRG (AID 2283528). The procedure, abridged: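 A human HepaRG culture in serum-free induction medium received test chemicals for 48 h over an eight-point range capped at 100 uM. SDHB expression change was quantified by qRT-PCR.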

Activity calls are given as the source filed them. The calls were made as follows: active = hit-call score of the fitted dose curve at least 0.9, where 1 is the maximum; inactive = score below 0.9.

The term AC50 denotes the concentration giving half of the maximal activity seen.

Nuclear factor erythroid 2-related factor 2 (Homo sapiens), sequence (Q16236 whole entry, looked up): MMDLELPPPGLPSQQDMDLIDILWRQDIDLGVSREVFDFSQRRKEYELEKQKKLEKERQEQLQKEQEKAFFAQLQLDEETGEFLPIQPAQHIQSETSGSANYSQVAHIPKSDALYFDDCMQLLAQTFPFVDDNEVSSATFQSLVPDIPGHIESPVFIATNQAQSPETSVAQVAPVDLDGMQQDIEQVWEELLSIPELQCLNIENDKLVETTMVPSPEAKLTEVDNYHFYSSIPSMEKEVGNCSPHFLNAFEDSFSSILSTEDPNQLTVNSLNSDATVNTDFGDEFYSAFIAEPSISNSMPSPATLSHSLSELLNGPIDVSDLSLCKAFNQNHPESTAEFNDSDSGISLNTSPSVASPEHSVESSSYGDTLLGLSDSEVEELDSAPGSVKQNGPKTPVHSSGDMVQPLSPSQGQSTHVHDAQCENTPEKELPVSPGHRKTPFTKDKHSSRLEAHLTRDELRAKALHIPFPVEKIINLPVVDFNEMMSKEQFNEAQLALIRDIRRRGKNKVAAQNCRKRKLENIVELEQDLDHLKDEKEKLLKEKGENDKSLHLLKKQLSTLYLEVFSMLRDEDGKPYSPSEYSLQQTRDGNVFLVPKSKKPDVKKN
Nuclear factor NF-kappa-B p105 subunit (Homo sapiens), sequence (P19838 whole entry, looked up): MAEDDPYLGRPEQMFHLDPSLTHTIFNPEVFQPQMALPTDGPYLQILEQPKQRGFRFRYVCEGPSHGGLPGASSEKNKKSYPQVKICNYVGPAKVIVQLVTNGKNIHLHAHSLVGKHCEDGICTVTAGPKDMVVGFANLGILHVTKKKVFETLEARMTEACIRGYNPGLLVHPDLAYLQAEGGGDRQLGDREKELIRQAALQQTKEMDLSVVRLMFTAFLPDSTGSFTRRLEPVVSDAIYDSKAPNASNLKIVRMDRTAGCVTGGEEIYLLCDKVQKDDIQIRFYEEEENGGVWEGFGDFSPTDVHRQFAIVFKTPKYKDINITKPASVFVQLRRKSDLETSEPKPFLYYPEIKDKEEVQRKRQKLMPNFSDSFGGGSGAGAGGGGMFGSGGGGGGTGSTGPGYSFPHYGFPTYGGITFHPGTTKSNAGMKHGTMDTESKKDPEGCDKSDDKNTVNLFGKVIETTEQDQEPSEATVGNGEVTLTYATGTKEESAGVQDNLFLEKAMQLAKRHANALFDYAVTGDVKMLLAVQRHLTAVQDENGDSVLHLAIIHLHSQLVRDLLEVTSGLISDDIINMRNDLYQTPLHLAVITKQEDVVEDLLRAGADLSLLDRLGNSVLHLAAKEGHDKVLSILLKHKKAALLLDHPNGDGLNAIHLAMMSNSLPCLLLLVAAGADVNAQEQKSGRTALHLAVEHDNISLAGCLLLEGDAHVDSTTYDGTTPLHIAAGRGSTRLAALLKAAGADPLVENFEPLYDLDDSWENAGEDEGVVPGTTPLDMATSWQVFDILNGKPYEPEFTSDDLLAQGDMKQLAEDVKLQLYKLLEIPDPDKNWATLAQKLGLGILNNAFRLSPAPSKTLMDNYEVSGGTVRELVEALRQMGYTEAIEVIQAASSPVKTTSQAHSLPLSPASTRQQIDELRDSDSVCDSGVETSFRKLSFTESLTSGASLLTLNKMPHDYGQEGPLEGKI

Take `CN1CCN(c2ccccc2/C=C2\SCCN(c3ccc(Cl)c(Cl)c3)C2=O)CC1`: the AC50 in experiment [1] is 92.2 µM (active); in experiment [2], 50 µM (active); in experiment [3], 59.5 µM (active); in [4] it was 12.4 µM (active); in experiment [5], 75.5 µM (active); in experiment [7], 84.9 µM (active). For the same compound, the half-maximal activity concentration (AC50) in [8] was 94.1 µM (active); in experiment [9], 93.9 µM (active); in experiment [10], 87.1 µM (active); in experiment [11] it was 14 µM (active); in [15], 93.8 µM (active); in [17] it was 81.3 µM (active). The AC50 in experiment [18] is 79.5 µM (active). Also, the outcome is “inactive” in experiment [6]; “inactive” in the experiment with MYC, MYC (gene 4609); “inactive” in experiment [12]; “inactive” in [13]; “inactive” in experiment [14]; “inactive” in experiment [16]. For the same compound, the result in [19] was inactive.

Consider `CCCOc1sc(C(=O)N2CCC(c3cc(CN)ccc3F)CC2)c(C)c1Br`, for which the result in experiment [1], in [2], in experiment [3], in experiment [4], in [5] and in experiment [6] was inactive. Besides, the outcome in [7] is “inactive”; in experiment [8], “inactive”; in experiment [9], “inactive”; with MYC, MYC (gene 4609), “inactive”; in experiment [10] it was “inactive”; in experiment [11], “inactive”. Besides, the outcome in experiment [12], in experiment [13], in experiment [14], in [16], in experiment [17] and in [18] was inactive. Further, the compound was called inactive in [19].

On to `O=C(OCCOCCOC(=O)c1ccccc1)c1ccccc1`, for which the call in experiment [1], in experiment [2], in experiment [3], in experiment [4], in experiment [5] and in experiment [6] was inactive. The outcome in experiment [7] was “inactive”; in experiment [8], “inactive”; in [9], “inactive”; with MYC, MYC (gene 4609), “inactive”; in experiment [10] it was “inactive”; in experiment [11], “inactive”. Further, the compound was called inactive in [12], in experiment [13], in experiment [14], in experiment [15], in experiment [16] and in experiment [17]. Further, the compound was called inactive in experiment [18] and in experiment [19].

Values taken from PubChem BioAssay (EPA / NIEHS).
